In the supplement of paper PMC10681739:

biological target: T1, ETS1 (UniProt P14921); assay: ETS1 binding intensity (PBM fluorescence), ETS1 alone (arbitrary fluorescence units); higher = stronger binding; conditions: ETS1 concentration 1 nM; RUNX1 concentration 0 nM
T1 sequence: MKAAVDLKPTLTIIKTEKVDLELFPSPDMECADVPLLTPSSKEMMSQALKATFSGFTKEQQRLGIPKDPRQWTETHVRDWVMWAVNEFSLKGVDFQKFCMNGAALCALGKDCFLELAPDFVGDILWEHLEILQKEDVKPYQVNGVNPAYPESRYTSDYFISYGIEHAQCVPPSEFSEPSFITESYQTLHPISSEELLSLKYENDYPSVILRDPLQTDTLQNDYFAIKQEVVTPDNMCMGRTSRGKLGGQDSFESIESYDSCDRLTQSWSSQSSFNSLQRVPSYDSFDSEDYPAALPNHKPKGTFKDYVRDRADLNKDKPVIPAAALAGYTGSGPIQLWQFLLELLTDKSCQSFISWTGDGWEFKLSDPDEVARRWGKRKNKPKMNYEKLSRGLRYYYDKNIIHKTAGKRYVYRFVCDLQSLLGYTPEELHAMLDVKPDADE
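For RUNX1 binding intensity (PBM fluorescence), RUNX1 alone in this document: Full-length recombinant human RUNX1 bound to double-stranded 36-bp genomic probes on a high-density microarray, scored as Alexa488 fluorescence per spot via anti-RUNX1 antibody, median of four replicate spots.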

| Sequence | ETS1 binding intensity |
| --- | --- |
| ACAGAGAAGCTTCCTATTGTGGGATTCACCACCACC | 623 |
| CCAATGGGCAGGCGGAAACCGCGGGCTCGTGCTCCC | 1580 |
| CCGCCGCGCGCCGGATGCTAAGACCGCGATTTCCCC | 4180 |
| GTCGGAAGTGGCCGTGAGCCCAAGCCGCGGTCCCGG | 480 |
| GCTCATTTCCTGGCCGCTCCTGGGCTTCGCGGTGAG | 498 |
| TCTGCCGCCAGCCCATCCGCGACCGCATCCAGATCT | 346 |
| CTGCTGACCAAAACAGGATGTGGTCTACACAAAGTG | 10300 |
| CCTGCCTGAGGCAGGAAGCCGCAGCTGAGGGACGGC | 2980 |
| TGCGCCGGAAGTGCATGAGCTGCCGATGTGGTGCTT | 4760 |
| CAGTGACAGGAAGTGGTTCAGCGGTTGTTTAGGGCT | 7680 |
| TCTGATGTGCCTTCTTCCTGACCACAGCAACTACTA | 392 |
| CTGGGCTCGCCAGGCGGAAGTGGTTGGAGACTGCGT | 6330 |
| ACCTTCTGTTCCCTTCCTCAGACCGCAGGCGAGATG | 367 |
| GGTTTCGCTTCCGGGTTAGGCGGCCGCAGAAGCGTA | 947 |
| CTGCTGGCGTTCCCGGATGTGCGGTGGCGGTGCTAC | 4900 |
| GGGAGGCCCCATCCTGTGTGGCTGTGGCTTTTGCCT | 414 |
| GATGCTCTAACAGGAAGTGGGTTAAGGAGCTGCACT | 12200 |
| CCTGGGCAAGGCCGGATGCCTGTGGCTTCCAGGCTG | 2880 |
| CTTTCGGGGGCGGAAGTTGCGGTGCATTGTAGGTTC | 7760 |
| ATTTTTCCTTCCTTCTCCCGTCCCCGCAGAGTGCAA | 507 |

| Sequence | ETS1 binding intensity |
| --- | --- |
| GGGCAGGCCGGATGTGGGAGACCACAAAGCCCAAGG | 5360 |
| GCTCCCTGGACAGGATGTGGTGCCGAGTAAACAGCT | 4470 |
| TAAGTGAATTTCCTGCCCGCCTCCGCCCACAGCGTA | 775 |
| GCCTGCACCCTAGTTCCGGTGTGGGTGGAGGGGCCG | 1040 |
| GAGGGCTGCTTCCTGCTCTGTGGAGGCCGCAGCGGG | 555 |
| TACAGCTGGAACGTCCTGTGGTTAACATTCTGCTCT | 423 |
| CCCTTCCGCGTGGGTTGCACCTGCTAACCACAGAGC | 329 |
| TTCATTTCTACCTTCCTGTGGTCTTTTTGCCTCCGA | 512 |
| TGGGGAGCAGGAAGCTGGGGGCGGTTGTGGAGGGAC | 1130 |
| ACAGATAGTGATATCCTGTGGTCAATTCCCTCCCCT | 949 |
| CTGAGCCGGGACCGGAAGCCGCACCGCCCCCCGCGC | 18400 |
| GCGCTACAGGAACTTCCTGCGCGGTTGCTGTCGTTG | 1360 |
| TCGTGAAAAAGGAAGTGGATAAAGTGGTTACGGCAA | 2040 |
| TTGTCGGGTATGGGATGTGGGCAGAGAGTATGATGG | 604 |
| CCGTACTTCCGCTTTACTCAGATTTTGGACCGCGGG | 1810 |
| GAAGTCACATCCTGTCTGTTGCGGCAGGGCACAGAG | 1470 |
| GGGTCCTTCCGGGTTTTGTGTCGAATCTGCGGCGGC | 486 |
| AGGTTCCGGCGAAAGTGACCGAAAGTAACCGCCGGG | 351 |
| GACAGAGGAAACTAGGTGTGACAACCACAAACAGCT | 432 |
| GAGCTAGCCACTTCCTCCCCCACAACTACACCCAGG | 814 |

biological target: RUNX1 (UniProt Q01196); assay: RUNX1 binding intensity (PBM fluorescence), RUNX1 alone (arbitrary fluorescence units); higher = stronger binding; conditions: RUNX1 concentration 2 nM; ETS1 concentration 0 nM
Method: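 Cooperative gcPBM on 36-bp genomic probes with neighbouring ETS1 and RUNX1 sites. Recombinant human RUNX1 (2 nM) was incubated alone or with ETS1 (25 nM) and detected with anti-RUNX1 antibody plus Alexa488 secondary. Values are medians over 4 replicate spots; the RUNX1+ETS1 data were normalised to the RUNX1-only data. The probes sit in constant array flanks that are not printed.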

Chain of RUNX1 (Q01196 whole entry): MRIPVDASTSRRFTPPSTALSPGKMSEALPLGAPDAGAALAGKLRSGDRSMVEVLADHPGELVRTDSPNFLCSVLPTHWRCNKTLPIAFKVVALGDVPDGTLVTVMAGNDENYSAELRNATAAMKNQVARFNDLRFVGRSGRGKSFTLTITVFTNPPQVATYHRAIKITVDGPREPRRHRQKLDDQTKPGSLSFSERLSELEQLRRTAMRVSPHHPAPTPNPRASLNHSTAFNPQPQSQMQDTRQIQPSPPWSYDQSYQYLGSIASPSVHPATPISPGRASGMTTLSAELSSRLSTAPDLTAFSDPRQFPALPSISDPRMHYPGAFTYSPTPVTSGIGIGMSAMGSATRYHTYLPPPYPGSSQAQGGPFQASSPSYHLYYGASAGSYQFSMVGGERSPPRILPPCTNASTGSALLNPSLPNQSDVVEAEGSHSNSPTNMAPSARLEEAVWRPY

| Sequence | RUNX1 binding intensity |
| --- | --- |
| ACAGAGAAGCTTCCTATTGTGGGATTCACCACCACC | 735 |
| CCAATGGGCAGGCGGAAACCGCGGGCTCGTGCTCCC | 956 |
| CCGCCGCGCGCCGGATGCTAAGACCGCGATTTCCCC | 781 |
| GTCGGAAGTGGCCGTGAGCCCAAGCCGCGGTCCCGG | 678 |
| GCTCATTTCCTGGCCGCTCCTGGGCTTCGCGGTGAG | 834 |
| TCTGCCGCCAGCCCATCCGCGACCGCATCCAGATCT | 1250 |
| CTGCTGACCAAAACAGGATGTGGTCTACACAAAGTG | 800 |
| CCTGCCTGAGGCAGGAAGCCGCAGCTGAGGGACGGC | 761 |
| TGCGCCGGAAGTGCATGAGCTGCCGATGTGGTGCTT | 715 |
| CAGTGACAGGAAGTGGTTCAGCGGTTGTTTAGGGCT | 892 |
| TCTGATGTGCCTTCTTCCTGACCACAGCAACTACTA | 1250 |
| CTGGGCTCGCCAGGCGGAAGTGGTTGGAGACTGCGT | 668 |
| ACCTTCTGTTCCCTTCCTCAGACCGCAGGCGAGATG | 1620 |
| GGTTTCGCTTCCGGGTTAGGCGGCCGCAGAAGCGTA | 790 |
| CTGCTGGCGTTCCCGGATGTGCGGTGGCGGTGCTAC | 753 |
| GGGAGGCCCCATCCTGTGTGGCTGTGGCTTTTGCCT | 653 |
| GATGCTCTAACAGGAAGTGGGTTAAGGAGCTGCACT | 673 |
| CCTGGGCAAGGCCGGATGCCTGTGGCTTCCAGGCTG | 685 |
| CTTTCGGGGGCGGAAGTTGCGGTGCATTGTAGGTTC | 955 |
| ATTTTTCCTTCCTTCTCCCGTCCCCGCAGAGTGCAA | 1540 |

| Sequence | RUNX1 binding intensity |
| --- | --- |
| GGGCAGGCCGGATGTGGGAGACCACAAAGCCCAAGG | 820 |
| GCTCCCTGGACAGGATGTGGTGCCGAGTAAACAGCT | 645 |
| TAAGTGAATTTCCTGCCCGCCTCCGCCCACAGCGTA | 809 |
| GCCTGCACCCTAGTTCCGGTGTGGGTGGAGGGGCCG | 4050 |
| GAGGGCTGCTTCCTGCTCTGTGGAGGCCGCAGCGGG | 682 |
| TACAGCTGGAACGTCCTGTGGTTAACATTCTGCTCT | 1130 |
| CCCTTCCGCGTGGGTTGCACCTGCTAACCACAGAGC | 1090 |
| TTCATTTCTACCTTCCTGTGGTCTTTTTGCCTCCGA | 1860 |
| TGGGGAGCAGGAAGCTGGGGGCGGTTGTGGAGGGAC | 723 |
| ACAGATAGTGATATCCTGTGGTCAATTCCCTCCCCT | 1030 |
| CTGAGCCGGGACCGGAAGCCGCACCGCCCCCCGCGC | 828 |
| GCGCTACAGGAACTTCCTGCGCGGTTGCTGTCGTTG | 702 |
| TCGTGAAAAAGGAAGTGGATAAAGTGGTTACGGCAA | 792 |
| TTGTCGGGTATGGGATGTGGGCAGAGAGTATGATGG | 866 |
| CCGTACTTCCGCTTTACTCAGATTTTGGACCGCGGG | 1490 |
| GAAGTCACATCCTGTCTGTTGCGGCAGGGCACAGAG | 756 |
| GGGTCCTTCCGGGTTTTGTGTCGAATCTGCGGCGGC | 784 |
| AGGTTCCGGCGAAAGTGACCGAAAGTAACCGCCGGG | 670 |
| GACAGAGGAAACTAGGTGTGACAACCACAAACAGCT | 882 |
| GAGCTAGCCACTTCCTCCCCCACAACTACACCCAGG | 976 |
